From paper PMC7862700, “An all-to-all approach to the identification of sequence-specific readers for epigenetic DNA modifications on cytosine”

Target: T1, SPIC (Homo sapiens, UniProt Q8N5J4 1-248)
T1 sequence: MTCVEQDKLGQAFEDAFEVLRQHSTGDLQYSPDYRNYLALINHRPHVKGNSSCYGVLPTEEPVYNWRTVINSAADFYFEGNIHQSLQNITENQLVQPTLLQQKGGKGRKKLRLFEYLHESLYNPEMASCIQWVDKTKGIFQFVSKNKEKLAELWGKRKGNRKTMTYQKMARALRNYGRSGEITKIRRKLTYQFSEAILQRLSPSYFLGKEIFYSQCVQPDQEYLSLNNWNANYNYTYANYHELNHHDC
Test: DAPPL (digital affinity profiling via proximity ligation, sequencing); 10 mM Tris-HCl pH 7.5, 50 mM NaCl, 1 mM DTT, 4% glycerol, room temperature, 30 min; GST-TFs on glutathione beads, 16-mer random dsDNA library, 0.1% formaldehyde crosslink after washing; high values mean tight binding
Conditions: protein: recombinant; tags: N-terminal GST; dsDNA, one strand shown
How it was run: (§1)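 A tag-only sample was pooled with DNA-barcoded human transcription factors that had been expressed in yeast as GST fusions and captured on glutathione beads. The pools were incubated for 30 min at room temperature with 200 nmole of a random double-stranded 16-mer DNA library in Tris/NaCl/DTT/glycerol buffer, then washed, crosslinked with 0.1% formaldehyde, proximity-ligated (BsaI/T4 ligase, 1 h, 37 °C), PCR-amplified and sequenced on an Illumina NextSeq500. Binding signal is each hexamer's read frequency for a factor divided by its frequency for the tag-only sample.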

| Sequence | binding signal |
| --- | --- |
| CAATCG | 1.03 fold enrichment (6-mer frequency, TF over GST control) |
| ACGCCA | 1 fold enrichment (6-mer frequency, TF over GST control) |
| GGGCAT | 1 fold enrichment (6-mer frequency, TF over GST control) |
| CTGGCG | 1.09 fold enrichment (6-mer frequency, TF over GST control) |
| GCGCGT | 1 fold enrichment (6-mer frequency, TF over GST control) |

Target: CRX (Homo sapiens, UniProt O43186 1-299)
Test: as above
Conditions: protein: recombinant; tags: N-terminal GST; dsDNA, one strand shown
How it was run: as §1

CRX, sequence (O43186 whole entry): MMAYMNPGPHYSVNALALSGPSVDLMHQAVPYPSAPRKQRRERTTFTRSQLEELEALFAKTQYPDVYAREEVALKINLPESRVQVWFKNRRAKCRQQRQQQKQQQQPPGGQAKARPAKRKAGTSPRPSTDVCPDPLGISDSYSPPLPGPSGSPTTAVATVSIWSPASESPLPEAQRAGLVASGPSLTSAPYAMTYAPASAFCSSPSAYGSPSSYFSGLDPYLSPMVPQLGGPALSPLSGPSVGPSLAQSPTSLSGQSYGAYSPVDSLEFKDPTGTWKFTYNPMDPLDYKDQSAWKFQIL

| Sequence | binding signal |
| --- | --- |
| GGAATA | 1.02 fold enrichment (6-mer frequency, TF over GST control) |
| AGGATC | 1.2 fold enrichment (6-mer frequency, TF over GST control) |
| GGATTC | 1.15 fold enrichment (6-mer frequency, TF over GST control) |
| TTCGGG | 1 fold enrichment (6-mer frequency, TF over GST control) |
| GGGATT | 2.71 fold enrichment (6-mer frequency, TF over GST control) |
| GGATCA | 1.53 fold enrichment (6-mer frequency, TF over GST control) |
| GATTAG | 3.62 fold enrichment (6-mer frequency, TF over GST control) |
| AGGATT | 2.82 fold enrichment (6-mer frequency, TF over GST control) |
| AGACTA | 1.02 fold enrichment (6-mer frequency, TF over GST control) |
| TAGAGA | 1.15 fold enrichment (6-mer frequency, TF over GST control) |
| CGAGAA | 1.27 fold enrichment (6-mer frequency, TF over GST control) |
| CAGAAA | 1.07 fold enrichment (6-mer frequency, TF over GST control) |
| ATCCAG | 1.29 fold enrichment (6-mer frequency, TF over GST control) |
| GGATTA | 5.42 fold enrichment (6-mer frequency, TF over GST control) |
| GAGATT | 1.57 fold enrichment (6-mer frequency, TF over GST control) |
| GTGGAT | 1.25 fold enrichment (6-mer frequency, TF over GST control) |
| TAAGAC | 1.72 fold enrichment (6-mer frequency, TF over GST control) |
| GATAAG | 1.77 fold enrichment (6-mer frequency, TF over GST control) |
| GAAGAT | 1.12 fold enrichment (6-mer frequency, TF over GST control) |
| CTAGAC | 1 fold enrichment (6-mer frequency, TF over GST control) |
| GACTAA | 1.44 fold enrichment (6-mer frequency, TF over GST control) |
| AGAGAT | 1.38 fold enrichment (6-mer frequency, TF over GST control) |
| CAAAGA | 1.05 fold enrichment (6-mer frequency, TF over GST control) |
| AGAATC | 1.21 fold enrichment (6-mer frequency, TF over GST control) |
| GAATCA | 1.04 fold enrichment (6-mer frequency, TF over GST control) |

Target: T2, ERF (Homo sapiens, UniProt P50548 1-548)
T2 sequence: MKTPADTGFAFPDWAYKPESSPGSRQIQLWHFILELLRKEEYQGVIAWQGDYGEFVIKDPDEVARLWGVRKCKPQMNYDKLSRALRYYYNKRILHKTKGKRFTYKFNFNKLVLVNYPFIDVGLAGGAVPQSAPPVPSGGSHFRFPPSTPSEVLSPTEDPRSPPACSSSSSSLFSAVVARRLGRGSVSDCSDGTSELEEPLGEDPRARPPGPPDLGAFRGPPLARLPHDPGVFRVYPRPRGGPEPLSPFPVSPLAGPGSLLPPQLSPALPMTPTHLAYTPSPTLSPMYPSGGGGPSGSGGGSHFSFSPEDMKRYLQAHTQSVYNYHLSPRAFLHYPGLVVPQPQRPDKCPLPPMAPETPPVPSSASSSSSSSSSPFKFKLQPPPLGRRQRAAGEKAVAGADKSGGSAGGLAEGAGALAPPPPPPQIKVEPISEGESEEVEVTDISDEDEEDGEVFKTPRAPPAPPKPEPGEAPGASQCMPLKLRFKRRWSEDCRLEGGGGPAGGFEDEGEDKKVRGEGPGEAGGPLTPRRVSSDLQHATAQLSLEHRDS
Test: as above
Conditions: protein: recombinant; tags: N-terminal GST; dsDNA, one strand shown
How it was run: as §1

| Sequence | binding signal |
| --- | --- |
| GGAATA | 1.02 fold enrichment (6-mer frequency, TF over GST control) |
| CCAAGA | 1.01 fold enrichment (6-mer frequency, TF over GST control) |
| GCGAAC | 1.05 fold enrichment (6-mer frequency, TF over GST control) |

Target: T3, SPDEF (Homo sapiens, UniProt O95238 1-335)
T3 sequence: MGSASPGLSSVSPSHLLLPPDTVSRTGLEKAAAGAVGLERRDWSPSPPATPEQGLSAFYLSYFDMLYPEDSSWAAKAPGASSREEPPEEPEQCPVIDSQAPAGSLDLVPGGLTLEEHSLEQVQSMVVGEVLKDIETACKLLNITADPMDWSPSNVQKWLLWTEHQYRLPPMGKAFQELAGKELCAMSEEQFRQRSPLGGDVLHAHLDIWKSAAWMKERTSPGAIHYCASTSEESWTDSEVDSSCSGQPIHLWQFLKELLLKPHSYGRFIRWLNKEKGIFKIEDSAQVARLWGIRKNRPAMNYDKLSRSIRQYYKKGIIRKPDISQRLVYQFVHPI
Test: as above
Conditions: protein: recombinant; tags: N-terminal GST; dsDNA, one strand shown
How it was run: as §1

| Sequence | binding signal |
| --- | --- |
| AGGATC | 1.2 fold enrichment (6-mer frequency, TF over GST control) |
| GGATTC | 1.07 fold enrichment (6-mer frequency, TF over GST control) |
| AGGATT | 1.04 fold enrichment (6-mer frequency, TF over GST control) |
| GGATTA | 1.02 fold enrichment (6-mer frequency, TF over GST control) |

Target: T4, ETV7 (Homo sapiens, UniProt Q9Y603 1-341)
T4 sequence: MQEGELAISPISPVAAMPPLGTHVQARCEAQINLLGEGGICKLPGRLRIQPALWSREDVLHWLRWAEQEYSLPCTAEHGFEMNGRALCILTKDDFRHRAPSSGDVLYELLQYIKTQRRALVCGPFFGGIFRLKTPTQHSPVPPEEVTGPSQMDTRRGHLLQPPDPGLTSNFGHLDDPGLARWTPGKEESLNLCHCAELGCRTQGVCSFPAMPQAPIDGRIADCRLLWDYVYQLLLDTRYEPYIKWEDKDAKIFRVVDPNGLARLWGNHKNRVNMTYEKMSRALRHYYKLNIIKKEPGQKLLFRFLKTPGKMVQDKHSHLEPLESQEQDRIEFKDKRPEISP
Test: as above
Conditions: protein: recombinant; tags: N-terminal GST; dsDNA, one strand shown
How it was run: as §1

| Sequence | binding signal |
| --- | --- |
| CAGAAC | 1.03 fold enrichment (6-mer frequency, TF over GST control) |
| GCGAAC | 1.04 fold enrichment (6-mer frequency, TF over GST control) |
| GGAAAG | 1.06 fold enrichment (6-mer frequency, TF over GST control) |
| CGAGAA | 1.01 fold enrichment (6-mer frequency, TF over GST control) |
| CAGAAA | 1.02 fold enrichment (6-mer frequency, TF over GST control) |
| GAAAGT | 1 fold enrichment (6-mer frequency, TF over GST control) |
| GAAGAT | 1 fold enrichment (6-mer frequency, TF over GST control) |
